The results in this text go back to PubChem BioAssay (Tox21).

Each structure is given as a SMILES string. Several values for one entry are separate records, joined by “and”; a condition that tells them apart may be missing. Equal values may be shown once. Inconclusive results are not listed. Some structures have more than one record in an assay (separate samples or runs), and their calls can disagree. Activity calls are given as the source filed them. Unless noted, the call rests on the fitted dose curve; in most records, active means well fitted curve in the direction sought with a large enough effect in the repeat runs; inconclusive means weak or mixed curves; inactive means no such curve, though single readings can be large; an effect the other way counts as inactive or inconclusive. Residues, ends and D or L forms follow the SMILES beside them.

Assay [1] in a line: qHTS assay to identify small molecule antagonists of the glucocorticoid receptor (GR) signaling pathway - cell viability counter screen (AID 720693). Further: nearly all actives have a fitted effect of over 55% in size.
Assay [2] in a line: qHTS assay for identifying genotoxic compounds that show differential cytotoxicity against isogenic chicken DT40 cell lines with known DNA damage response pathways - Rev3 mutant cell line (AID 743014). Further: nearly all actives have a fitted effect of over 55% in size. Further: potency means the concentration at half of the fitted maximal effect. For orientation: In qHTS, concentration-response curves come from the screen itself.
Assay [3] in a line: qHTS assay for identifying genotoxic compounds that show differential cytotoxicity against isogenic chicken DT40 cell lines with known DNA damage response pathways - Rad54/Ku70 mutant cell line (AID 743015). Further: nearly all actives have a fitted effect of over 60% in size. Further: potency means the concentration at half of the fitted maximal effect.
The nature of assay [4]: qHTS assay to identify small molecule antagonists of the androgen receptor (AR) signaling pathway - cell viability counter screen (AID 743033; further: nearly all actives have a fitted effect of over 45% in size).
The target of assay [5] is Androgen receptor (Homo sapiens) (UniProt P10275). The experiment in a line: qHTS assay to identify small molecule antagonists of the androgen receptor (AR) signaling pathway (AID 743035; active means well fitted inhibition curve with a large enough effect in the signal ratio in the repeat runs, not every such curve was filed as active; the % refers to the signal ratio). The procedure, abridged: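 Steps: seed AR-UAS-bla GripTite HEK293 cells, incubate 4 h at 37C; pin in test compound, then add agonist R1881; incubate 16 h at 37C; add LiveBLAzer B/G FRET substrate, 2 h at room temperature; read fluorescence.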
Sequence of Androgen receptor (Homo sapiens) (P10275 whole entry, looked up): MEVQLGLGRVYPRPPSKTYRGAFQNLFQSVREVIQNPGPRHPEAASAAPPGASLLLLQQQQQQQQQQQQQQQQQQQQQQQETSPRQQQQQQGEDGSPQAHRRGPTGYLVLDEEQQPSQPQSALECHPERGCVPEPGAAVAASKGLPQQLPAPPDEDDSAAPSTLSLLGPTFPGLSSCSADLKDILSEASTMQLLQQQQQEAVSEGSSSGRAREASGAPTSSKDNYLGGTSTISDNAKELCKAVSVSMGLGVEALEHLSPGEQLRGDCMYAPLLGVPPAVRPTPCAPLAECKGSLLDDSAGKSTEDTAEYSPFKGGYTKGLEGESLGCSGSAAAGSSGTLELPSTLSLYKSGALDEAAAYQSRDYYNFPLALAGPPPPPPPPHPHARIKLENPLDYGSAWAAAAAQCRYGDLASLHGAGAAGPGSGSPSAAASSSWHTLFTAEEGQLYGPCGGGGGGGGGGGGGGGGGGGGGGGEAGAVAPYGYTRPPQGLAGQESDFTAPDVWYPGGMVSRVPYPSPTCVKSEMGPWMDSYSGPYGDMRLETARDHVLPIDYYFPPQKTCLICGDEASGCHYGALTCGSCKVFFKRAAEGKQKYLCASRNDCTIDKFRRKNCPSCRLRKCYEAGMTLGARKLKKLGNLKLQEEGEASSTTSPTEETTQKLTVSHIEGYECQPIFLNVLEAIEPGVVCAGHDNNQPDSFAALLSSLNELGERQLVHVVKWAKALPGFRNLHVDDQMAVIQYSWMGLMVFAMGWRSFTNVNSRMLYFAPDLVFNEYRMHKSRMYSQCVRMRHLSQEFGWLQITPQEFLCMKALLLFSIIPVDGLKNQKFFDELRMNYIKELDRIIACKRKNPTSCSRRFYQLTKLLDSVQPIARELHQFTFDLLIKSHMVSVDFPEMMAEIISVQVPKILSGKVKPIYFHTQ

For assay [6] the target is unchanged. The experiment in a line: qHTS assay to identify small molecule agonists of the androgen receptor (AR) signaling pathway (AID 743036; active means well fitted activation curve with a large enough effect in the signal ratio in the repeat runs, with a control signal flat, not every such curve was filed as active; the % refers to the signal ratio). The procedure, abridged:
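AR-UAS-bla HEK293 cells, plated 4 h before dosing, were treated with compound for 16 h at 37C. beta-Lactamase reporter read after 2 h with LiveBLAzer B/G FRET substrate at room temperature.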

Assay [7] in a line: qHTS assay to identify small molecule antagonists of the androgen receptor (AR) signaling pathway using the MDA cell line - cell viability counter screen (AID 743041; further: nearly all actives have a fitted effect of over 45% in size). A digest of the protocol:
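Cytotoxicity counter screen: MDA-kb2 AR-luc cells, compound + R1881, 16 h, 37C, 0% CO2; CellTiter-Fluor added at 15.5 h, fluorescence read after 30 min.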

In assay [8] the target is Androgen receptor (Homo sapiens) (UniProt P10275). The experiment in a line: qHTS assay to identify small molecule antagonists of the androgen receptor (AR) signaling pathway using the MDA cell line (AID 743042; further: nearly all actives have a fitted effect of over 55% in size). The procedure, abridged: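 MDA-kb2 breast carcinoma cells carrying MMTV-luciferase (AR/GR responsive) were co-treated with compounds and the agonist R1881 for 16 h at 37C. Inhibition read as ONE-Glo luminescence; CellTiter-Fluor fluorescence measured in parallel for cytotoxicity.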

Assay [9] can be described thus: qHTS assay for identifying genotoxic compounds that show differential cytotoxicity against isogenic chicken DT40 cell lines with known DNA damage response pathways - wild type cell line (AID 743012). Further: nearly all actives have a fitted effect of over 60% in size. Further: potency means the concentration at half of the fitted maximal effect. The procedure, abridged: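 Cytotoxicity in repair-proficient parental chicken DT40 cells serves as the comparator for Rad54/Ku70- and Rev3-deficient lines. Cells were exposed to compounds for 40 h at 37 C/5% CO2, and ATP-based luminescence (CellTiter-Glo) measured viability.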

Assay [10] addresses Androgen receptor (Homo sapiens) (UniProt P10275). In words: qHTS assay to identify small molecule agonists of the androgen receptor (AR) signaling pathway using the MDA cell line (AID 743040; further: nearly all actives have a fitted effect of over 20% in size). A digest of the protocol: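 Luciferase read-out, ONE-Glo, 30 min RT. Cells: MDA-kb2 AR-luc, MMTV promoter with AR and GR response elements. Compound exposure 16 h, 37C, 0% CO2, after 5 h pre-incubation. qHTS agonist mode.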

As for `CCCN(CCC)S(=O)(=O)c1ccc(C(=O)O)cc1`, the Potency result in assay [1], in assay [2], in assay [3] and in assay [7] was “inactive” in each case. The molecule was called inactive in assay [4], in assay [5], in assay [6] and in assay [8].

`COC(=O)[C@H](Cc1ccccc1)NC(=O)[C@@H](N)CC(=O)O` (H-Asp-Phe-OMe): the Potency result in assay [1], in assay [9], in assay [2], in assay [3] and in assay [7] was “inactive” throughout. The result in assay [4] was inactive.

Consider `C1N2CN3CN1CN(C2)C3`, for which the Potency entry in assay [1], in assay [9], in assay [2], in assay [3], in assay [10] and in [7] was “inactive” in each case. Moreover, the outcome in assay [4], in [5], in assay [6] and in assay [8] was inactive.

As for `COc1ccc2[nH]cc(CCNC(C)=O)c2c1`, the Potency entry in assay [1], in assay [9], in [2], in assay [3] and in [7] was “inactive” throughout. The outcome in assay [4] was inactive.

Turning to `Nc1ccc(C(=O)O)cc1`, the Potency result in assay [1], in assay [9], in [2], in [3] and in assay [7] was “inactive” throughout. The result in [4] was inactive.

As to `CC(=O)Nc1nnc(S(N)(=O)=O)s1`, the Potency result in [1], in assay [9], in assay [2], in [3] and in [7] was “inactive” each time. Further, the call in [4] was inactive.

As for `O=C(C1CCCCC1)N1CC(=O)N2CCc3ccccc3C2C1` (centres undefined), the Potency entry in [1], in assay [2], in assay [3] and in assay [7] was “inactive” each time. Besides, the call in assay [4] was inactive.

For the molecule `O=C(O)C(=O)O`, the Potency result in assay [1], in assay [9], in assay [2], in assay [3] and in [7] was “inactive” each time. In addition, the molecule was classed as inactive in [4].

For the molecule `CCCCOC(=O)CC(CC(=O)OCCCC)(OC(C)=O)C(=O)OCCCC`, the Potency result in assay [1], in [2] and in [7] was “inactive” throughout. Besides, the Potency result in [3] was “inactive and 54.5 µM (active)”. The call in assay [4] was inactive.

With `O=C(O)CS`, the Potency entry in assay [1] and in [7] was “inactive” throughout. Moreover, the Potency result in assay [9] was “inactive and 61.6 µM (active)”; in assay [2], “inactive and 43.6 µM (active)”; in assay [3] it was “inactive and 12.3 µM (active)”. Further, the outcome in [4] was inactive.

As for `O=S(=O)(O)NC1CCCCC1`, the Potency result in assay [1], in assay [9], in assay [2], in assay [3] and in assay [7] was “inactive” each time. For the same molecule, the molecule was classed as inactive in [4].

As for `Cc1cc(=O)n(-c2ccccc2)n1C`, the Potency entry in assay [1], in assay [2], in [3], in assay [10] and in [7] was “inactive” in each case. For the same molecule, the molecule was called inactive in assay [4], in assay [5], in [6] and in [8].

For the molecule `CC(C)[C@@H]1CC[C@@H](C)C[C@H]1O`, the Potency result in [1], in [2], in [3], in assay [10] and in assay [7] was “inactive” in each case. Further, the molecule was called inactive in assay [4], in assay [5], in [6] and in assay [8].

`Cc1ccc(O)cc1`: the Potency result in assay [1], in assay [9], in assay [2], in assay [3], in [10] and in assay [7] was “inactive” in each case. Further, the result in assay [4], in [5], in assay [6] and in assay [8] was inactive.

With `O=NO`, the Potency result in assay [1], in assay [9], in assay [2], in assay [3] and in assay [7] was “inactive” each time. The molecule was classed as inactive in assay [4].

Turning to `O=c1ccc2ccccc2o1`, the Potency entry in assay [1], in [9], in assay [2], in [3] and in assay [7] was “inactive” each time. In addition, the result in assay [4] was inactive.

`Cc1ccc(S(=O)(=O)NC(=O)NN2CCCCCC2)cc1`: the Potency entry in assay [1], in assay [3] and in [7] was “inactive” throughout. For the same molecule, the Potency result in assay [2] is “inactive and 68.6 µM (active)”. Further, the result in assay [4] was inactive.

Take `NNC(=O)c1ccncc1`: the Potency result in assay [1], in assay [9], in [2], in assay [3] and in assay [7] was “inactive” in each case. Besides, the call in assay [4] was inactive.

Turning to `O=C1NC(=O)c2ccccc21`, the Potency entry in [1], in assay [9], in assay [2], in assay [3] and in assay [7] was “inactive” in each case. Also, in [4], the outcome was inactive.

Turning to `O=C(c1ccccc1)C(O)c1ccccc1` (centres undefined), the Potency result in assay [1], in assay [9], in [2], in assay [3] and in [7] was “inactive” throughout. In [4], the molecule was called inactive.

Take `CC(C)(Oc1ccc(C2CC2(Cl)Cl)cc1)C(=O)O` (centres undefined): the Potency result in [1], in assay [2], in [3], in assay [10] and in [7] was “inactive” throughout. The molecule was classed as inactive in assay [4], in assay [5], in assay [6] and in assay [8].

Take `CCCNC(=O)NS(=O)(=O)c1ccc(Cl)cc1`: the Potency result in [1], in assay [9], in [2], in assay [3] and in [7] was “inactive” in each case. For the same molecule, the molecule was called inactive in [4].

On to `c1ccc2[nH]ccc2c1`, for which the Potency entry in assay [1], in assay [2], in assay [3], in assay [10] and in assay [7] was “inactive” each time. The molecule was classed as inactive in assay [4], in assay [5], in assay [6] and in assay [8].

In the case of `CCCCC(CC)COC(=O)/C=C/c1ccc(OC)cc1` (centres undefined), the Potency entry in [1], in [2], in assay [3], in [10] and in [7] was “inactive” in each case. Also, the call in assay [4], in assay [5], in [6] and in assay [8] was inactive.

In the case of `CC(=O)NS(=O)(=O)c1ccc(N)cc1`, the Potency entry in assay [1], in assay [9], in assay [2], in [3] and in [7] was “inactive” throughout. Further, the outcome in assay [4] was inactive.

In the case of `Cc1ccc(C)c(OCCCC(C)(C)C(=O)O)c1`, the Potency entry in assay [1], in assay [2], in [3], in assay [10] and in assay [7] was “inactive” each time. Moreover, the call in assay [4], in [5], in assay [6] and in assay [8] was inactive.

For `C[C@]12C=CC(=O)C=C1CC[C@@H]1[C@@H]2[C@@H](O)C[C@@]2(C)[C@H]1CC[C@]2(O)C(=O)CO`, the Potency entry in assay [1], in assay [9], in [2] and in [7] was “inactive” throughout. Further, the result in assay [4] was inactive.

As for `Cc1noc(NS(=O)(=O)c2ccc(N)cc2)c1C`, the Potency result in assay [1], in assay [9], in assay [2], in assay [3] and in assay [7] was “inactive” throughout. In assay [4], the molecule was classed as inactive.

In the case of `COc1c2occc2cc2ccc(=O)oc12`, the Potency entry in [1], in assay [9], in assay [2], in assay [3] and in [7] was “inactive” each time. Besides, the molecule was classed as inactive in [4].

For `O=C(O)c1cc(N=Nc2ccc(S(=O)(=O)Nc3ccccn3)cc2)ccc1O`, the Potency result in assay [1], in assay [9], in [2], in assay [3] and in assay [7] was “inactive” in each case. Moreover, the result in [4] was inactive.
